Data from the supplement of paper PMC6555819.

Assays:
Assay in all cases: PBM binding z-score (relative to random genomic background probes); higher = stronger binding; sequences stand for … in GC…GCGATTGACAGCGTAGAATGAAGG
[1] = test system: RARb homodimer (NR concentration 270 nM)
Outline: (§1)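 Ligand-free nuclear receptor dimers were applied to custom Agilent 4×180K protein-binding microarrays whose double-stranded probes carried direct-repeat seeds, single-nucleotide variants, half-site ablations and random human genomic background sequences in 34-nt variable regions. Incubation lasted 1 h. Binding z-scores were computed against the random background probes from regression-normalized fluorescence.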

[2] = test system: RARg:RXRa (NR concentration 270 nM, RXRa partner concentration 90 nM)
Outline: as §1

[3] = test system: RARg homodimer (NR concentration 270 nM)
Outline: as §1

[4] = test system: RXRa DBDmut IVT, anti-RXR (DBD mutation: RXRa K156A/R161A, NR concentration 90 nM)
Outline: as §1

[5] = test system: RXRa homodimer (NR concentration 180 nM)
Outline: as §1

[6] = test system: THRa:RXRa (NR concentration 90 nM, RXRa partner concentration 90 nM)
Outline: as §1

[7] = test system: THRa homodimer (NR concentration 90 nM)
Outline: as §1

[8] = test system: VDR homodimer (NR concentration 270 nM)
Outline: as §1

Row | Sequence | PBM binding z-score [1] | PBM binding z-score [2] | PBM binding z-score [3] | PBM binding z-score [4] | PBM binding z-score [5] | PBM binding z-score [6] | PBM binding z-score [7] | PBM binding z-score [8]
1 | AGAACGAGGGCACGCTGAGTTTATAGCAGAGTAG | 1.45 | 2.31 | 2.32 | 2.18 | 1.5 | 2.15 | -0.111 | 4.06
2 | CCATACGGGTCACGAGGTTATAGCACGACGAGCG | 3.99 | 6.02 | 5.35 | 1.27 | 7.38 | 3.55 | 1.09 | 2.45
3 | CCAGACAGGTGAAAGGTAACCCAGTCTGGTACGC | 0.747 | 1.35 | 0.881 | -0.455 | 1.83 | 0.935 | -0.0283 | -0.223
4 | TGAATGAGGTTATAAGATGAGGGAACGTTGCAAA | 0.278 | 1.31 | 1.12 | 0.817 | 1.76 | 1.77 | 0.282 | 0.388
5 | GCTAGTTGGTCAGTAAAGGGTCACACACCGGTCG | 4.43 | 4.33 | 3.73 | 0.428 | 3.78 | 2.77 | 0.995 | 1.74
6 | AATACAGGGTCATCGCAGGCCAGAGTACGCACAG | 3.53 | 5.41 | 5.21 | 3.48 | 6.8 | 4.75 | 1.42 | 3.55
7 | CCAAGCAGGCCAGGGTCACTCAAGCATTTCGCTT | 2.75 | 3.16 | 2.36 | 0.375 | 3.22 | 3 | 1.15 | 1.51
8 | CCTAGCACGCCAGGGTCACTCAAGCATTTCGCTT | 2.65 | 2.94 | 2.18 | 0.65 | 3.14 | 2.76 | 1.12 | 0.973
9 | ACAGACAGGTGATGAAGGTAACTGAGGCTATCAT | 0.244 | 0.321 | 0.603 | -0.383 | 0.305 | 1.33 | -0.0787 | -0.259
10 | CCAGACAGGTGAGAAGGTAGCTCAGCCTCGATTA | 0.12 | 0.0158 | -0.00904 | -0.104 | -0.128 | -0.29 | -0.679 | -0.24
11 | ATCCCTAGGTAAAGATAGTTCAGTGAATGCAAAT | 1.19 | 0.428 | 0.526 | 0.103 | 0.295 | 0.844 | 0.169 | 0.524
12 | TCGAGTAGCTTAGTCGGGGCATTCAGCCAACATA | -0.405 | -0.536 | -1.05 | -0.135 | -0.559 | -0.289 | -0.688 | -0.534
13 | ATCTCTAGGTAAATATAGTTCAGTGAATGCAAAT | 1.1 | 1.03 | 1.14 | 0.551 | 0.623 | 1.05 | 0.0877 | 1.2
14 | ATACGAAGGTGATCGTGAGGTCGTTGATACTAAC | 1.55 | 2.15 | 0.985 | 0.65 | 1.6 | 3.28 | 1.94 | 2.48
15 | TCTAGTTGGACAAAGGTCACACACTCGAAATGCG | 5.06 | 6.62 | 5.93 | 1.75 | 7.13 | 4.12 | 1.8 | 2.24
16 | CCTAGTGGGCCAAAAAGGTCATTGATGCCGATAA | 4.28 | 4.7 | 4.5 | 0.794 | 4.79 | 2.71 | 0.434 | 2.66

Row | Sequence | PBM binding z-score [1] | PBM binding z-score [2] | PBM binding z-score [3] | PBM binding z-score [4] | PBM binding z-score [5] | PBM binding z-score [6] | PBM binding z-score [7] | PBM binding z-score [8]
17 | ACTAGCAGGCCAAGGGCCACTCAAGATTAGTCCG | 0.598 | 0.143 | 0.443 | -0.506 | 0.0111 | -0.212 | -0.921 | -0.964
18 | CCTTACGGGTCACCGACAGGTTATAGCATTTGGA | 3.79 | 6.61 | 5.55 | 1.12 | 6.11 | 3.23 | 0.772 | 1.09
19 | TCCAGTTGGTCAAAGGTCACACACTCGAAATGCG | 4.95 | 7.17 | 6.07 | 2.25 | 7.96 | 4.08 | 2.47 | 2.99
20 | CGAACTAGGTCAGATCAGGACAGTGAAGGATGAT | 2.33 | 2.68 | 4.03 | 0.645 | 1.52 | 4.73 | 1.25 | -0.038
21 | AGAATGAGGTTATGAAGATCAGGGAATTGCGGTC | 1.07 | 1.45 | 1.06 | 1.05 | 2.45 | 2.35 | 0.96 | 0.716
22 | CCTTACGGGTCACTGACAGGCTATAGCATTTGGA | 2.85 | 5.13 | 4.79 | 1.86 | 5.2 | 2.41 | -0.00278 | 0.687
23 | GCTCGGAGGACAAGGCCAGAGCTTTGTCCGTAGA | 0.141 | -0.322 | -0.004 | -1.09 | -1.17 | 0.254 | -0.595 | -0.801
24 | CGTCCAAGGTCAGACAGGTCAGTGAATGCCGAGT | 4.84 | 5.32 | 6.13 | 3.11 | 4.43 | 3.97 | 2.16 | 3.77
25 | ATACCAACGTGATCGTGAGGTCGTTGATACTAAC | 0.904 | 0.317 | 0.269 | 0.532 | 0.915 | 2.36 | 1.73 | 2.32
26 | TCTTGTAGATCTAGCAGGTTAAGAAAGCCTGAGT | 0.195 | -0.205 | -0.19 | 0.705 | 0.231 | 0.286 | -0.115 | -0.0564
27 | CAAACTAGGTCTAAGGTCAAAGTCGAGCCAACCA | 4.24 | 4.86 | 4.08 | 2.51 | 5.24 | 4.1 | 4.5 | 3.63
28 | TCGAGTAGGTTACCAGTGGGGCATTCAGCTTTCT | 0.636 | 1.06 | 0.275 | 0.241 | 0.437 | 0.157 | -0.534 | -0.388
29 | ATCTCGAGGTAAAGTTCAGTGAAAGATCGATAGA | 2.23 | 2.68 | 2.72 | 0.929 | 1.7 | 1.71 | -0.0248 | 1.71
30 | GCTAGTTGGACAGTAAAAGGTCACACACCGGTCG | 5.22 | 4.89 | 4.27 | 0.31 | 4.94 | 3.55 | 1.71 | 1.59
31 | AGAACGAGGGCACCCTGAGTTGATAGCAGAGTAG | 0.823 | 1.54 | 1.76 | 1.42 | 1.14 | 1.59 | -0.12 | 1.36
